Laboratory results: PubChem BioAssay AID743171 (National Center for Advancing Translational Sciences (NCATS), 2013)
Several values for one entry are separate records, joined by “and”; a condition that tells them apart may be missing. Equal values may be shown once. Records with an inconclusive call do not appear. Activity calls are given as the source filed them. The call rests on the fitted dose curve; in most records, active means well fitted inhibition curve with a large enough effect; inconclusive means small, poorly fitted or top-dose-only effect; inactive means flat fitted curve, though single readings scatter.

Molecular target: 15-hydroxyprostaglandin dehydrogenase [NAD(+)] (Homo sapiens) (UniProt P15428)
Sequence (P15428 whole entry, looked up): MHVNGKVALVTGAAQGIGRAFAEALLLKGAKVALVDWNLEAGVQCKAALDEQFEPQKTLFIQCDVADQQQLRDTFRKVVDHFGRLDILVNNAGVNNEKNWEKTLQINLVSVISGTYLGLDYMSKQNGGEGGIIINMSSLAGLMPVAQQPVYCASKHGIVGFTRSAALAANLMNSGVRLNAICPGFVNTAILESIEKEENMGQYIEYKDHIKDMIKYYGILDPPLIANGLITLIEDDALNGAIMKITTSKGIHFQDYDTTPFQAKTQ
Assay: Extended Characterization of HPGD Inhibitors: Activity in Primary Assay (HPGD)
Conditions: recombinant HPGD, NADH fluorescence, PGE2 substrate
Source text: The central role of HPGD is to inactivate prostaglandins such as prostaglandin E2 (PGE2) or prostaglandin D2 (PGD2). These prostaglandins are involved in a number of processes, including inflammation, differentiation, and cellular signaling, which makes HPGD an important target for pharmacological intervention. Inhibition of 15-PGDH (HPGD) activity was screened by utilizing prostaglandin as an electron donor and NAD+ as an electron acceptor/cofactor. An increase in the fluorescence intensity due to conversion of NAD+ to NADH was used to measure the enzyme activity. All compounds were screened using a qHTS approach, where compounds are assayed using at least seven concentrations to generate concentration-response curves for every compound. Briefly, qHTS uses an inter-plate dilution method where the first plate contains the highest concentration of a set of compounds in DMSO, while subsequent plates contain the same compounds in the same well locations, but at successive lower concentrations. NIH Chemical Genomics Center [NCGC] NIH Molecular Libraries Probe Centers Network [MLPCN] MLPCN Grant: MH084681 Assay Submitter (PI): Structural Genomics Consortium
Three uL of enzyme (20 nM final concentration) were dispensed to 1536-well Greiner black solid bottom plates. Compounds (23 nL) were transferred via Kalypsys PinTool. The plates were incubated for 15 min at room temperature, and then 1 uL of substrate/cofactor solution (Substrate/cofactor solution: 1 mM NAD+ and 30 uM prostaglandin (Sigma, prostaglandin E2, #P5640)) were added to start the reaction. The plates were immediately transferred to and read 4 times every 30 seconds on a ViewLux High-throughput CCD imager (Perkin-Elmer) using 340 nm excitation and 450 nm emission fluorescence protocol. The fluorescence intensity difference between the last and the first time points, normalized against controls, was used to compute reaction progress.

Row | SMILES | Potency
1 | Cc1cccc(-n2cnc3cc(C(=O)N4CCCC(C)C4)ccc32)c1 (stereo not given) | 21.5 nM (active)
2 | Cc1cc(-c2nnc3n2CCCCC3)c(C)n1-c1ccc(Cl)cc1 | 38.3 nM (active)
3 | Cc1cc(-c2nnc3n2CCCCC3)c(C)n1-c1ccc(C(C)(C)C)cc1 | 85.7 nM (active) and 136 nM (active)
4 | Cc1cc(-c2nnc3n2CCCCC3)c(C)n1-c1cccnc1 | 271 nM (active)
5 | COc1ccc(-n2c(C)cc(-c3nnc4n3CCCCC4)c2C)cc1 | 85.7 nM (active)
